# Measurements: ChEMBL document CHEMBL1961873, “Compounds: GSK PKIS; Assays: Nanosyn kinase panel” (2012)
# Several values for one entry are separate records, joined by “and”; a condition that tells them apart may be missing. Equal entries are not always repeated.
# Target: Ribosomal protein S6 kinase beta-1 (Homo sapiens) (UniProt P23443)
# Conditions: at 0.1 µM
# Chain of Ribosomal protein S6 kinase beta-1 (Homo sapiens) (P23443 whole entry, looked up): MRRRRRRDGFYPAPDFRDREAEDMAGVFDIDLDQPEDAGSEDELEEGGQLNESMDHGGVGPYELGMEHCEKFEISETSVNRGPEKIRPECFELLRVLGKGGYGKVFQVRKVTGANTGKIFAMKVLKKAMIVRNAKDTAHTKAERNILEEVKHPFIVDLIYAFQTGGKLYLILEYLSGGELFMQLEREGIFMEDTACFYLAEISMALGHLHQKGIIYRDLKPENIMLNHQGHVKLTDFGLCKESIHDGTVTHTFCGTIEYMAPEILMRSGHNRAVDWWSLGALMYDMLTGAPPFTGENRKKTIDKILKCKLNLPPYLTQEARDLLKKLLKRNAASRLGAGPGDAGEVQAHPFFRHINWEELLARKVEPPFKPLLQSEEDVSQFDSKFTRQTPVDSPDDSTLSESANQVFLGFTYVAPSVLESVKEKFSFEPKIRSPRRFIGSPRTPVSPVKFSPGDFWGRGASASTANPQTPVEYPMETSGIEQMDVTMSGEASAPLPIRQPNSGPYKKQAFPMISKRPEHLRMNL
row,Compound,inhibition
1,c1cnn2ncc(-c3ccnc(NCCCN4CCOCC4)n3)c2c1,2.05%
2,CS(=O)(=O)CCNCc1ccoc1-c1ccc2ncnc(Nc3ccc(OCc4ccccc4)cc3)c2c1,-1.12%
3,COc1ccccc1-c1cc(/C=C2\C(=O)Nc3ncc(Br)cc32)cc(Br)c1O,2.51%
4,CN(C)CCNC(=O)Nc1ccc(N(C)c2ccnc(Nc3ccc(CS(C)(=O)=O)cc3)n2)cc1,1.72%
5,N#Cc1cccc(Nc2ncc(-c3ccccc3)o2)c1,-0.53%
6,Cc1nnc(-c2cccc(-c3ccc(C(=O)NCC4CC4)cc3)c2)o1,1.6%
7,CCN1CCC(C(=O)Nc2n[nH]c3nnc(-c4cccc(F)c4F)cc23)CC1,-0.22%
8,FC(F)(F)CNc1nccc(-c2cnn3ncccc23)n1,0.49%
9,c1ccc(-c2n[nH]cc2-c2ccnc(-c3ccc(OCCn4ccnc4)cc3)c2)nc1,0.32%
10,COc1cccc(Nc2nccc(-c3cnn4ncccc34)n2)c1,2.02%
11,CS(=O)(=O)CCNCc1ccc(-c2ccc3ncnc(Nc4ccc(OCc5ccccc5)cc4)c3c2)o1,1.52%
12,CN1CCN(Cc2ccc(-c3cc4ncnc(Nc5ccc(OCc6cccc(F)c6)c(Cl)c5)c4s3)o2)CC1,0.39% and 0.55%
13,O=C(O[C@H]1CN[C@H](C#Cc2cc3ncnc(Nc4ccc5c(cnn5Cc5ccccc5)c4)c3s2)C1)N1CCOCC1,-0.07%
14,O=C(O[C@H]1CN[C@H](C#Cc2cc3ncnc(Nc4ccc5c(ccn5Cc5cc(F)ccc5F)c4)c3s2)C1)N1CCOCC1,1.82%
15,CS(=O)(=O)Nc1ccc(-c2ccc3c(NC(=O)C4CC4)n[nH]c3c2)cc1,2.17%
16,O=C(Nc1n[nH]c2nnc(-c3cccnc3)cc12)C1CC1,-0.26%

row,Compound,inhibition
1,COc1ccc(Nc2ncc(-c3ccccc3)o2)cc1OC,1.51%
2,COc1ccc(-c2nn3ncccc3c2-c2ccnc(Nc3ccc(F)c(F)c3)n2)cc1,1.91%
3,OCCCNc1nccc(-c2c(-c3ccc(F)cc3)nn3cc(C(F)(F)F)ccc23)n1,3.2%
4,CC1(C)CC(n2cnc(-c3ccc(F)cc3)c2-c2ccnc(N)n2)CC(C)(C)N1,1.01%
5,Cc1cc(O)cc(C)c1/C=C/c1cncc(C(N)=O)c1,1.07%
6,CN1CCC(n2cnc(-c3ccc(F)cc3)c2-c2ccnc(NCCO)n2)CC1,0.69%
7,O=C1Nc2ccccc2/C1=C1\CCc2cc(O)ccc21,2.81%
8,CC1=C(C(=O)Nc2ccc3[nH]ncc3c2)C(c2ccc(F)cc2)N=C(c2ccc(C(F)(F)F)nc2)N1 (configuration not stated),1.03%
9,COC(=O)Nc1nc2ccc(Oc3ccc(NC(=O)Nc4cc(C(F)(F)F)ccc4F)cc3)cc2s1,6.33%
10,Cn1c(-c2nonc2N)nc2cnccc21,19.8%
11,CNC(=O)c1ncccc1Nc1nc(Nc2cc3c(cc2OC)CCCN3C(=O)CN(C)C)nc2[nH]ccc12,2.79%
12,COc1c(C(N)=O)cc(-c2ccc(Cl)cc2)cc1-c1ccc(S(N)(=O)=O)cc1,3.07%
13,CS(=O)(=O)CCNCc1ccc(-c2ccc3ncnc(Nc4ccc(OCc5cccc(C(F)(F)F)c5)cc4)c3c2)o1,1.39%
14,NC(=O)c1ccc2c(-c3ccnc(NCCCO)n3)c(-c3ccc(F)cc3)nn2c1,1.72%
15,COc1cc(Nc2ncc(-c3ccccc3)o2)cc(OC)c1,2.08%

# Target: Ribosomal protein S6 kinase beta-1 (Homo sapiens) (UniProt P23443)
# Conditions: at 1 µM
row,Compound,inhibition
1,c1cnn2ncc(-c3ccnc(NCCCN4CCOCC4)n3)c2c1,2.73%
2,CS(=O)(=O)CCNCc1ccoc1-c1ccc2ncnc(Nc3ccc(OCc4ccccc4)cc3)c2c1,-1.32%
3,COc1ccccc1-c1cc(/C=C2\C(=O)Nc3ncc(Br)cc32)cc(Br)c1O,2.75%
4,CN(C)CCNC(=O)Nc1ccc(N(C)c2ccnc(Nc3ccc(CS(C)(=O)=O)cc3)n2)cc1,1.94%
5,N#Cc1cccc(Nc2ncc(-c3ccccc3)o2)c1,1.42%
6,Cc1nnc(-c2cccc(-c3ccc(C(=O)NCC4CC4)cc3)c2)o1,3.46%
7,CCN1CCC(C(=O)Nc2n[nH]c3nnc(-c4cccc(F)c4F)cc23)CC1,-1.27%
8,FC(F)(F)CNc1nccc(-c2cnn3ncccc23)n1,0.86%
9,c1ccc(-c2n[nH]cc2-c2ccnc(-c3ccc(OCCn4ccnc4)cc3)c2)nc1,0.33%
10,COc1cccc(Nc2nccc(-c3cnn4ncccc34)n2)c1,3.93%
11,CS(=O)(=O)CCNCc1ccc(-c2ccc3ncnc(Nc4ccc(OCc5ccccc5)cc4)c3c2)o1,2.62%
12,CN1CCN(Cc2ccc(-c3cc4ncnc(Nc5ccc(OCc6cccc(F)c6)c(Cl)c5)c4s3)o2)CC1,1.79% and 5.31%
13,O=C(O[C@H]1CN[C@H](C#Cc2cc3ncnc(Nc4ccc5c(cnn5Cc5ccccc5)c4)c3s2)C1)N1CCOCC1,-1.65%
14,O=C(O[C@H]1CN[C@H](C#Cc2cc3ncnc(Nc4ccc5c(ccn5Cc5cc(F)ccc5F)c4)c3s2)C1)N1CCOCC1,1.74%
15,CS(=O)(=O)Nc1ccc(-c2ccc3c(NC(=O)C4CC4)n[nH]c3c2)cc1,2.83%
16,O=C(Nc1n[nH]c2nnc(-c3cccnc3)cc12)C1CC1,0.25%

row,Compound,inhibition
1,COc1ccc(Nc2ncc(-c3ccccc3)o2)cc1OC,2.28%
2,COc1ccc(-c2nn3ncccc3c2-c2ccnc(Nc3ccc(F)c(F)c3)n2)cc1,2.58%
3,OCCCNc1nccc(-c2c(-c3ccc(F)cc3)nn3cc(C(F)(F)F)ccc23)n1,2.94%
4,CC1(C)CC(n2cnc(-c3ccc(F)cc3)c2-c2ccnc(N)n2)CC(C)(C)N1,0.28%
5,Cc1cc(O)cc(C)c1/C=C/c1cncc(C(N)=O)c1,0.31%
6,CN1CCC(n2cnc(-c3ccc(F)cc3)c2-c2ccnc(NCCO)n2)CC1,1.98%
7,O=C1Nc2ccccc2/C1=C1\CCc2cc(O)ccc21,11.6%
8,CC1=C(C(=O)Nc2ccc3[nH]ncc3c2)C(c2ccc(F)cc2)N=C(c2ccc(C(F)(F)F)nc2)N1 (configuration not stated),7.4%
9,COC(=O)Nc1nc2ccc(Oc3ccc(NC(=O)Nc4cc(C(F)(F)F)ccc4F)cc3)cc2s1,23.2%
10,Cn1c(-c2nonc2N)nc2cnccc21,66.6%
11,CNC(=O)c1ncccc1Nc1nc(Nc2cc3c(cc2OC)CCCN3C(=O)CN(C)C)nc2[nH]ccc12,3.62%
12,COc1c(C(N)=O)cc(-c2ccc(Cl)cc2)cc1-c1ccc(S(N)(=O)=O)cc1,4.29%
13,CS(=O)(=O)CCNCc1ccc(-c2ccc3ncnc(Nc4ccc(OCc5cccc(C(F)(F)F)c5)cc4)c3c2)o1,3.25%
14,NC(=O)c1ccc2c(-c3ccnc(NCCCO)n3)c(-c3ccc(F)cc3)nn2c1,1.46%
15,COc1cc(Nc2ncc(-c3ccccc3)o2)cc(OC)c1,3.04%
